The record followed here is PubChem BioAssay.

The source made the active and inactive calls.

A short description of experiment [1]: binders of probe aFSTL3 on microarray, primary screen, stem cell growth factor project, biochemical, small-molecule microarray, fluorescence 635/667 (AID 1064).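 Also: measures binding of the biotinylated anti-FSTL3 antibody to printed compounds.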 The following applies: higher = more signal.
The nature of experiment [2]: binders from COS7 lysate, DM2A8 probe, primary screen, torsin A project, cell lysate, small-molecule microarray, fluorescence 635/667 (AID 1065). Conditions: higher = more signal, COS7 lysate expressing mutant human TOR1A.
Experiment [3] can be described thus: binders of probe aFGF2 on microarray, primary screen, stem cell growth factor project, biochemical, small-molecule microarray, fluorescence 635/667 (AID 1067).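 Also: measures binding of biotinylated aFGF2 protein to printed compounds on slides; z-score merges feature fluorescence and signal-to-noise across triplicate slides.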 The following applies: higher = more signal.
Experiment [4] in a line: binders of probe aFGF10 on microarray, primary screen, stem cell growth factor project, biochemical, small-molecule microarray, fluorescence 635/667 (AID 1071).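 Also: score merges 667 nm spot intensity and signal to noise from triplicate slides.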 The following applies: higher = more signal.
Experiment [5] deals with Neurogenic locus notch homolog protein 2 (Homo sapiens) (UniProt Q04721). The experiment in a line: Notch2 binders on small-molecule microarrays, primary screen, biochemical, small-molecule microarray, 635 nm fluorescence, stem cell growth factors (AID 1073). Conditions: Notch2 binding, higher = more signal.
Chain of Neurogenic locus notch homolog protein 2 (Homo sapiens) (Q04721 whole entry, looked up, canonical isoform): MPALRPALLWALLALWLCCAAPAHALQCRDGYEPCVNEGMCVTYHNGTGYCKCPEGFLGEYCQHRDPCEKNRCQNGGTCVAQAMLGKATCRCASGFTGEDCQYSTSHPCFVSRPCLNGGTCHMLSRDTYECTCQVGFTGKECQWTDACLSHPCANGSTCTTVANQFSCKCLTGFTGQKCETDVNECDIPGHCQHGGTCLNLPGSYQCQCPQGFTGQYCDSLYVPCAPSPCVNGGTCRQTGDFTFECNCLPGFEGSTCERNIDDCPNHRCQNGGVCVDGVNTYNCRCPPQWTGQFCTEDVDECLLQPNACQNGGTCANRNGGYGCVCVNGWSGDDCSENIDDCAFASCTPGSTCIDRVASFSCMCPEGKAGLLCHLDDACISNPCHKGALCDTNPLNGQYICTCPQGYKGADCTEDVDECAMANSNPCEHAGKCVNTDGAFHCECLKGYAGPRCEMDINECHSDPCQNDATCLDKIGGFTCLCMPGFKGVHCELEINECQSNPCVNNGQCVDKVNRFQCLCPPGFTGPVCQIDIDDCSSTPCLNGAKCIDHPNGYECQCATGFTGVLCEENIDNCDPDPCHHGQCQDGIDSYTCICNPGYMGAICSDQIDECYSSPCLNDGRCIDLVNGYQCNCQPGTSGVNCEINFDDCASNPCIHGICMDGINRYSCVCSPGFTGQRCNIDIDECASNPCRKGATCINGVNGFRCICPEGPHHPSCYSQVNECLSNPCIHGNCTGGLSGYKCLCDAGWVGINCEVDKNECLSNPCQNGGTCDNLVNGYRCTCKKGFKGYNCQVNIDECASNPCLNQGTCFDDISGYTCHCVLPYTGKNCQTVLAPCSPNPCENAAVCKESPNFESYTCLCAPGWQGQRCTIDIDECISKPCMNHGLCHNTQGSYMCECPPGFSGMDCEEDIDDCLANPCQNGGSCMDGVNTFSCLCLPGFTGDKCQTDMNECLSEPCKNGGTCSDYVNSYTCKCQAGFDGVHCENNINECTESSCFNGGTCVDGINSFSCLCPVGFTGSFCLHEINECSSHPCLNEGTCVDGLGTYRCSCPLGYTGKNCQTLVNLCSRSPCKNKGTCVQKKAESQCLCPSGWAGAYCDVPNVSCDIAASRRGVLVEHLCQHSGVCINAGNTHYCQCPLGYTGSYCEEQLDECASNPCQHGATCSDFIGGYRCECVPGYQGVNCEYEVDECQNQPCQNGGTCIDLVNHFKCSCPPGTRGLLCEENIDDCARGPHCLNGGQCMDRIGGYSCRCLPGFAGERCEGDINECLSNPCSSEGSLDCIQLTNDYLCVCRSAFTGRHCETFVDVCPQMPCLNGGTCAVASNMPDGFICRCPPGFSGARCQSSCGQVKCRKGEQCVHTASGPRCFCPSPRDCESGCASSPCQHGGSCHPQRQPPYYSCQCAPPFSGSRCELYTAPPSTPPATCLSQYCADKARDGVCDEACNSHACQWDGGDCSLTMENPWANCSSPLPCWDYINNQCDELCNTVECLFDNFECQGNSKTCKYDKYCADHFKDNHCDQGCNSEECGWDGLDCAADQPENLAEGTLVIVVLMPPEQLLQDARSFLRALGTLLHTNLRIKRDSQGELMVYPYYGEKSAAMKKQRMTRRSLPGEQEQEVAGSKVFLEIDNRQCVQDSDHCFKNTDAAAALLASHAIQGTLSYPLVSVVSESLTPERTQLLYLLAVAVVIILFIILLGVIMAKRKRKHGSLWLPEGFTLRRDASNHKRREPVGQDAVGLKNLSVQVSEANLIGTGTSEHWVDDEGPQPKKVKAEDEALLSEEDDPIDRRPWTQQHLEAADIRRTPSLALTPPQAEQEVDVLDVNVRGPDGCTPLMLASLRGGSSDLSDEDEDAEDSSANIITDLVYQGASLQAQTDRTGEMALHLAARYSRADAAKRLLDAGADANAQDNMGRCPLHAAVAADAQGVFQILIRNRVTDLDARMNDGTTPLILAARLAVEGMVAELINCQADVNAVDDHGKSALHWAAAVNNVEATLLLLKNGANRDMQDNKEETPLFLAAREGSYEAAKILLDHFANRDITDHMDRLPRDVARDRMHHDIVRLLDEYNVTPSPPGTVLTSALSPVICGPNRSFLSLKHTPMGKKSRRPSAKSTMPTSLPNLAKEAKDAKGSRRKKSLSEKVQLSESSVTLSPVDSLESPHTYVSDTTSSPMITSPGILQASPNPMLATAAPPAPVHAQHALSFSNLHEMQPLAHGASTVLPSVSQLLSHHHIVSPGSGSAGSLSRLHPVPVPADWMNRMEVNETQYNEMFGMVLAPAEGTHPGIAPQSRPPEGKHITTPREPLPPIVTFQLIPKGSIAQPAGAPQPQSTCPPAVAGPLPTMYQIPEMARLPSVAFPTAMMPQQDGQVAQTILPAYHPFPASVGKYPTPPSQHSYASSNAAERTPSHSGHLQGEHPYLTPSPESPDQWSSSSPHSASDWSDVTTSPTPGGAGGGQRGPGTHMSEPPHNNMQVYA
The target in experiment [6] is Pro-neuregulin-1, membrane-bound isoform (Homo sapiens) (UniProt Q02297). In words: NRG1 binders on small-molecule microarrays, primary screen, psychiatric disease protein project, biochemical, small-molecule microarray, fluorescence 635/667 (AID 1075).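 Also: score combines 667 nm spot fluorescence with signal to noise.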 Conditions: NRG1 binding, 635 nm fluorescence, higher = more signal.
Chain of Pro-neuregulin-1, membrane-bound isoform (Homo sapiens) (Q02297 whole entry, looked up, the tested form may be a part, canonical isoform): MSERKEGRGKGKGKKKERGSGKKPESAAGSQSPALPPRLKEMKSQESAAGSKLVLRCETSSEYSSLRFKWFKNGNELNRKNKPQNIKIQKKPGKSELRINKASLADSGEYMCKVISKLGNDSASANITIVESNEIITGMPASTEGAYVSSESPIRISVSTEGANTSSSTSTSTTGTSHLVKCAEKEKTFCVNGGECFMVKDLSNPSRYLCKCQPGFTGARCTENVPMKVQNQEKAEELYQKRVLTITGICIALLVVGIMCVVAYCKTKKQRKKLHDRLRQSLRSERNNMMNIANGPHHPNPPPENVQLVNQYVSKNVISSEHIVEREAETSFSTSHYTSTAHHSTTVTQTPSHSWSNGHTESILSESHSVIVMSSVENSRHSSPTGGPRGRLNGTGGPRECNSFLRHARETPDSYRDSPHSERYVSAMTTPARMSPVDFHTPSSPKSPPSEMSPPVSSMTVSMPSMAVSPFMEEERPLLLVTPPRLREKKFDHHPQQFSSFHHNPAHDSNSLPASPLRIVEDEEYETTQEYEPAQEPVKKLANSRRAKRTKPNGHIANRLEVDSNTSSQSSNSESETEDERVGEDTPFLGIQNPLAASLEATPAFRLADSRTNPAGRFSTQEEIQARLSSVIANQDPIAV
For experiment [7], the system named is Neuregulin-1 EGF-like domain. In words: binders of neuregulin-1 EGF-like domain, primary screen, biochemical, small-molecule microarray, 635 nm fluorescence (AID 1081).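 Also: binding of the protein to compounds printed on small-molecule microarray slides.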 The following applies: small-molecule microarray binding, higher = more signal.
A short description of experiment [8]: FRG1 promoter luciferase signal modulators, primary screen, FRG1 inhibition for FSHD, cell-based, C2C12 myotubes, firefly/Renilla luciferase, luminescence (AID 1084). The following applies: higher = more signal, called active from +8 up or from −8 down.
The nature of experiment [9]: binders of probe aFST on microarray, primary screen, stem cell growth factor project, biochemical, small-molecule microarray, fluorescence 635/667 (AID 1086).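 Also: score merges 667 nm fluorescence with signal-to-noise of each printed compound spot.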 The following applies: higher = more signal.
Experiment [10] in a line: binders of probe aHhip on microarray, primary screen, stem cell growth factor project, biochemical, small-molecule microarray, fluorescence 635/667 (AID 1087).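 Also: score merges spot fluorescence at 667nm with spot signal to noise ratio.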 Conditions: higher = more signal.

Consider `COC(=O)[C@@]1(Cc2ccccc2CN=[N+]=[N-])N=C(c2ccc(OCCCO)cc2)O[C@H]1c1ccccc1`, for which the composite z-score in experiment [1] is 1.4; in [2], -0.0284; in experiment [3], 0.118; in [4], -0.774; in [5] it was -0.0293; in experiment [6], 0.532. Also, the results for the composite z-score in [7], in experiment [9] and in [10] were 1.2, 0.187 and -0.451, respectively. In experiment [8], the z-score is -2.17 (inactive).

Take `CC(C)C[C@@H]1NC(=O)[C@@H]2C[C@H](C(=O)NCCCCCC[N+](C)(C)C)[C@H](c3cccc(OCCO)c3)N2C1=O`: the composite z-score in [1] was 0.222; in experiment [2], 0.0263; in experiment [3], -0.145; in experiment [4] it was -0.289; in [5], 0.114; in experiment [6], 1.06. In addition, the values for the composite z-score in experiment [7], in [9] and in experiment [10] were 1.18, -0.304 and -0.126, respectively. The z-score in experiment [8] was 2.84 (inactive).

As for `C=C(/C(=C/C[C@H](OC(=O)c1ccncc1)c1ccccc1OCCO)c1cnc2ccccc2c1)C(C)C`, the composite z-score in experiment [1] was -0.145; in experiment [2], 0.763; in experiment [3], -0.0316; in experiment [4], 1.18; in [5], 1.55; in experiment [6], 1.01. Moreover, the figures for the composite z-score in experiment [7], in experiment [9] and in [10] were 1.22, 0.853 and -0.112, respectively. For the same compound, the z-score in experiment [8] was -0.0406 (inactive).

Take `O=C1N(CCS(=O)(=O)c2ccccc2)Cc2ccccc2[C@@H]2OC(c3ccc(OCCCO)cc3)=N[C@]12CCS(=O)(=O)c1ccccc1`: the composite z-score worked out at 0.215 in [1]; 0.675 in experiment [2]; 0.115 in experiment [3]; 0.507 in experiment [4]; 1.66 in [5]; 1.46 in experiment [6]. For the same compound, the composite z-score in [7] came to 1.39; in [9], 1.18; in experiment [10], 0.0053. For the same compound, in experiment [8], the z-score was -2.06 (inactive).

As to `COCCCNC(=O)[C@@]1(Sc2ccc(C)cc2)CC(=O)N(Cc2ccccc2Cl)[C@@H]1c1ccc(CO)cc1I`, the composite z-score in experiment [1] is 0.386; in experiment [2], -0.983; in experiment [3], -0.191; in experiment [4], -0.304; in experiment [5] it was -0.911; in experiment [6], 1.08. The composite z-score in experiment [7] was 0.449; in [9] it was -0.431; in experiment [10], -0.0994. The z-score in [8] is -2.5 (inactive).

Turning to `CN1C(=O)C2C=CC(C(O)c3cc(C(F)(F)F)cc(C(F)(F)F)c3)N(NC(=O)OC(C)(C)C)C2C1=O` (stereo not given), the composite z-score in experiment [1] is 0.153; in experiment [2] it was 0.324; in experiment [3] it was -0.0169; in experiment [4], 0.577; in experiment [5], 1.67; in experiment [6] it was 2.01. The composite z-score in [7] was 1.03; in experiment [9], 1.52; in experiment [10], -0.0296. For the same compound, in [8], the z-score was 1.07 (inactive).

`NC(=O)[C@H]1[C@@H]2C(=O)O[C@@H](c3ccccc3)[C@@H](c3ccccc3)N2[C@@H](c2ccc(O)cc2)[C@]12C(=O)Nc1ccccc12`: the composite z-score in [1] is 0.339; in experiment [2], -1.11; in experiment [3], -0.128; in [4] it was -0.171; in experiment [5], -1.37; in experiment [6], 1.81. Besides, the figures for the composite z-score in experiment [7], in experiment [9] and in experiment [10] were 0.653, -0.442 and -0.137, respectively. Further, in experiment [8], the z-score is -0.977 (inactive).

Regarding `COC(=O)[C@@]1(Cc2ccc(F)cc2)[C@H]2c3cc(C(=O)N(C)C)n(Cc4ccc(O)c(OC)c4)c3C[C@H]2CN1C(=O)c1ccccc1`, the composite z-score came out at 0.129 in experiment [1]; 0.196 in experiment [2]; 0.0398 in experiment [3]; 0.531 in [4]; 1.35 in experiment [5]; 1.26 in experiment [6]. The composite z-score was 0.786 in experiment [7], 0.675 in experiment [9] and 1.17 in experiment [10]. The z-score in experiment [8] is 2.98 (inactive).

Regarding `COc1cccc(/C=C(\C#N)C(=O)Nc2c(C)n(C)n(-c3ccccc3)c2=O)c1`, the composite z-score is -0.408 in experiment [1]; 0.251 in [2]; -0.107 in [3]; 0.324 in experiment [4]; 0.694 in experiment [5]; 1.06 in [6]. Moreover, the values for the composite z-score in experiment [7], in [9] and in [10] were 1.1, 0.336 and -0.216, respectively. In addition, in experiment [8], the z-score is -0.496 (inactive).

As for `CN(C)CCCNC(=O)[C@@H]1c2ccccc2C(=O)N(C2CCCCC2)[C@H]1c1ccc(CO)cc1`, the composite z-score in experiment [1] was -0.537; in [2] it was 0.249; in [3], 0.0036; in experiment [4] it was 0.577; in [5] it was 1.57; in [6] it was 1.59. The composite z-score in experiment [7] was 1.41; in [9] it was 0.434; in experiment [10], -0.131. In [8], the z-score was -0.988 (inactive).

Consider `CC(CO)N1C(=O)[C@@H]2[C@H]3C(=O)OCC=C[C@H]3OC23C=CCN(c2ccc(Cl)cc2)C(=O)[C@@H]13` (stereo not given in full), for which the composite z-score in [1] was 1.22; in experiment [2] it was -1.45; in experiment [3], -0.19; in experiment [4], -1.14; in experiment [5], -1.68; in experiment [6], -0.87. The composite z-score in experiment [7] is 0.688; in [9], -0.672; in experiment [10] it was -0.169. Also, in experiment [8], the z-score is 0.529 (inactive).

As to `COCCOC(=O)N1C(=O)[C@@]2(c3cc(C#CC4=CCCCC4)ccc31)[C@H](C(=O)N1CCCCCCC1)[C@H]1C(=O)O[C@H](c3ccccc3)[C@H](c3ccccc3)N1[C@@H]2c1ccc(OCCO)cc1`, the composite z-score is 1.77 in [1]; 0.399 in experiment [2]; 0.316 in experiment [3]; 0.5 in [4]; 0.891 in experiment [5]; 0.455 in experiment [6]. The composite z-score was 1.1 in experiment [7], 1.36 in experiment [9] and 0.739 in [10]. Besides, in [8], the z-score was 1.06 (inactive).

Consider `Cc1nc2cc(Br)ccc2c(=O)n1Cc1cccc(O)c1`, for which the composite z-score is -0.473 in experiment [1]; 0.116 in experiment [2]; 0.0275 in [3]; 0.659 in experiment [4]; 0.418 in experiment [5]; -0.134 in experiment [6]. Moreover, the composite z-score in experiment [7] was determined as 1.06; in experiment [9] it was 0.314; in experiment [10], 0.409. Besides, the z-score in [8] is 0.156 (inactive).

For `CC(C)(C)OC(=O)CC[C@]1(C(=O)N2CCCCC2)COC(c2ccc(OCCCO)cc2)=N1`, the composite z-score came out at 0.161 in [1]; 1.05 in experiment [2]; 0.0159 in experiment [3]; 1.2 in [4]; 1.6 in [5]; 1.35 in experiment [6]. Further, the composite z-score was determined as 1.15 in experiment [7], 0.372 in experiment [9] and 0.0373 in experiment [10]. The z-score in experiment [8] is -2.51 (inactive).

For `COc1ccc(C(O)C2C=CC3C(=O)N(c4ccccc4)C(=O)C3N2Nc2ccc(C(C)C)cc2)c2ccccc12` (stereo not given), the composite z-score in experiment [1] is -0.0766; in experiment [2], 0.309; in experiment [3], 0.0442; in experiment [4], 0.7; in experiment [5] it was 1.59; in experiment [6], 1.49. Further, the composite z-score in [7] was 1.16; in [9] it was 1.83; in experiment [10], -0.148. Moreover, the z-score in experiment [8] is -1.31 (inactive).

As to `COCCCNC(=O)[C@@]1(c2ccc([N+](=O)[O-])cc2)CC(=O)N(CC23CC4CC(CC(C4)C2)C3)[C@@H]1c1ccc(CO)cc1I`, the composite z-score is 0.456 in experiment [1]; -0.243 in experiment [2]; -0.034 in [3]; 0.246 in experiment [4]; 0.218 in [5]; 1.13 in experiment [6]. For the same compound, the composite z-score in [7] was 1.3; in [9] it was 0.15; in experiment [10], -0.236. Moreover, the z-score in [8] is -2.2 (inactive).

With `COCCOC(=O)N1C(=O)[C@@]2(c3ccccc31)[C@H](c1ccc(OCCO)cc1)N1[C@H](c3ccccc3)[C@H](c3ccccc3)OC(=O)[C@H]1[C@@H]2C(=O)N1CCCCCCC1`, the composite z-score in experiment [1] worked out at 4.01; in [2] it was 2.82; in [3], 1.05; in experiment [4], 1.52; in experiment [5], 1.86; in experiment [6], 3.07. The composite z-score in [7] was found to be 1.54; in experiment [9] it was 3.82; in experiment [10] it was 2.75. The z-score in [8] is -3.1 (inactive).
